Source: PubChem BioAssay AID1159577 (Broad Institute, 2015)
In all, about 1,300 compounds went through this assay and about 240 (18%) were called active. Not shown: some 8% with an inconclusive outcome. How the calls were made is not given here. Not all results are given here. Entries with a potency or affinity are not part of this list.

Test: HepG2 cell cytotoxicity, dose response, cytotoxicity control, cherry-picked samples (AID 1159577)
Conditions: HepG2 cytotoxicity counterscreen, plate reader; series mostly up to 19.5 µM

Structure (SMILES)	outcome
COc1ccc(C#Cc2ccc3c(c2)[C@@H]2[C@@H](CCN2C(=O)C2CCCC2)[C@@H](CO)N3)cc1	inactive
CCC(=O)N1CC2(C1)CN(Cc1ccccc1Cl)[C@@H](CO)c1[nH]c3cc(OC)ccc3c12	inactive
COc1ccccc1NC(=O)N1CC[C@H]2[C@@H]1c1cc(C#Cc3ccc(F)cc3)ccc1N(C)[C@H]2CO	inactive
C[C@H]1CN([C@@H](C)CO)C(=O)c2c(c3ccccc3n2C)-c2ccccc2CO[C@@H]1CN(C)S(=O)(=O)c1ccccc1F	inactive
CO[C@@H]1CN(C)C(=O)c2cc(NC(=O)c3ccc(Oc4ccccc4)cc3)ccc2OC[C@H](C)NC[C@@H]1C	inactive
CO[C@@H]1CN(C)C(=O)c2ccc(NC(=O)c3ccc(F)cc3)cc2OC[C@@H](C)N(C(=O)c2ccc(F)cc2)C[C@@H]1C	inactive
COc1cccc(NC(=O)Nc2ccc3c(c2)C(=O)N(C)C[C@@H](OC)[C@H](C)CN[C@@H](C)CO3)c1	inactive
O=C(c1ccccn1)N1CC(=O)N2[C@H](C1)[C@@H](c1ccc(C#CCc3ccccc3)cc1)[C@@H]2CO	inactive
CCCN(C)C[C@@H]1Oc2cc(C#CC3CCCC3)ccc2S(=O)(=O)N([C@@H](C)CO)C[C@@H]1C	inactive
COc1ccc2c3c(n(C)c2c1)[C@@H](CO)N(Cc1ccccc1)CC31CCN(S(=O)(=O)c2ccc(C)cc2)CC1	inactive
COc1ccc2c3c(n(C)c2c1)[C@@H](CO)N(S(C)(=O)=O)CC31CCN(C(=O)CN(C)C)CC1	inactive
COc1ccc2c3c(n(C)c2c1)[C@@H](CO)N(C(=O)Nc1ccccc1F)CC31CCN(C)CC1	inactive
COc1ccc2c3c(n(C)c2c1)[C@H](CO)N(C(=O)Nc1ccc(F)cc1)CC31CCN(C)CC1	inactive
COc1ccc2c3c(n(C)c2c1)[C@H](CO)N(C(=O)Nc1ccc(F)cc1)CC31CN(Cc2cccnc2)C1	inactive
COc1ccc2c3c(n(C)c2c1)[C@@H](CO)N(C(=O)Nc1ccc(F)cc1)CC31CN(C(=O)c2ccccc2F)C1	inactive
COc1ccc2c3c(n(C)c2c1)[C@@H](CO)N(C(=O)Nc1ccc(F)cc1)CC31CCN(Cc2cccnc2)CC1	inactive
COc1ccc2c3c(n(C)c2c1)[C@H](CO)N(C(=O)Nc1ccc(F)cc1)CC31CN(C(=O)NC2CCCC2)C1	inactive
COc1ccc(-c2ccccc2[C@H]2[C@@H](C#N)N(C(=O)NC3CCCCC3)[C@H]2CO)cc1	inactive
C[C@H](CO)N1C[C@H](C)[C@H](CN(C)S(=O)(=O)c2ccc([N+](=O)[O-])cc2)OCc2ccccc2-c2c(n(C)c3ccccc23)C1=O	inactive
CCNC(=O)c1cc2c(c(-c3cccc(-c4ccccc4F)c3)n1)[C@@H](CCO)N(C(=O)CC1CC1)C2	inactive
C[C@H]1CN([C@@H](C)CO)C(=O)c2c(c3ccccc3n2C)-c2ccccc2CO[C@H]1CN(C)S(=O)(=O)c1ccc(Cl)cc1	inactive
C[C@@H](C(=O)N(C)C[C@@H]1OCc2ccccc2-c2c(n(C)c3ccccc23)C(=O)N([C@@H](C)CO)C[C@@H]1C)c1ccccc1	inactive
COc1cccc(S(=O)(=O)N(C)C[C@@H]2Oc3ncc(C#Cc4ccc(C(F)(F)F)cc4)cc3C(=O)N([C@H](C)CO)C[C@@H]2C)c1	inactive

Structure (SMILES)	outcome
C[C@H](CO)N1C[C@H](C)[C@@H](CN(C)S(=O)(=O)c2ccccc2)Oc2ccc(NC(=O)Cc3cn(C)c4ccccc34)cc2C1=O	inactive
C[C@@H]1CN([C@H](C)CO)C(=O)c2cccc(NS(=O)(=O)c3ccccc3)c2O[C@H]1CN(C)Cc1ccc(Oc2ccccc2)cc1	inactive
COc1cccc(NC(=O)N(C)C[C@H]2Oc3ncc(/C=C/c4ccccc4)cc3C(=O)N([C@@H](C)CO)C[C@@H]2C)c1	inactive
COc1cccc(S(=O)(=O)N2CCC3(CC2)CN[C@@H](CO)c2[nH]c4cc(OC)ccc4c23)c1	inactive
COc1ccc(CN2C[C@H](C)[C@H](OC)CN(C)C(=O)c3cc(NC(=O)c4nc5ccccc5s4)ccc3OC[C@@H]2C)cc1	inactive
C[C@@H]1CN([C@H](C)CO)C(=O)c2cccc(NC(=O)c3nc4ccccc4s3)c2O[C@H]1CN(C)C(=O)NC1CCCCC1	inactive
C[C@@H]1CN([C@H](C)CO)C(=O)c2c(c3ccccc3n2C)-c2ccccc2CO[C@H]1CN(C)S(=O)(=O)c1ccsc1	inactive
CCCNC(=O)N1CC2(CCN(C(=O)CN(C)C)CC2)c2c(n(C)c3cc(OC)ccc23)[C@H]1CO	inactive
CCC(=O)N1CC2(CCN(Cc3ccc(Cl)cc3)CC2)c2c(n(C)c3cc(OC)ccc23)[C@@H]1CO	inactive
CC(C)(C)S(=O)N1Cc2cc(C(=O)N[C@@H]3CCN(Cc4ccccc4)C3)nc(-c3cccc(C#CCC4CCCC4)c3)c2[C@H]1CCO (stereo partly drawn)	inactive
COc1ccc(C#Cc2ccc3c(c2)O[C@@H](CN(C)C(=O)Nc2cccc(OC)c2)[C@H](C)CN([C@@H](C)CO)S3(=O)=O)cc1	inactive
CO[C@@H]1CN(C)C(=O)c2cc(NC(=O)NC3CCCCC3)ccc2OC[C@@H](C)N(CCc2ccccc2)C[C@H]1C	inactive
COc1ccc2c3c([nH]c2c1)[C@@H](CO)N(Cc1cccc(F)c1)CC31CCN(Cc2ccccn2)CC1	inactive
COc1ccc(C#Cc2ccc([C@@H]3[C@@H](CO)N4CCCCN(C(=O)Nc5ccccc5F)C[C@@H]34)cc2)cc1	inactive
COc1ccc(C#Cc2ccc([C@H]3[C@@H](CO)N4CCCCN(C(=O)Nc5ccccc5F)C[C@@H]34)cc2)cc1	inactive
N#C[C@@H]1[C@@H](c2ccccc2-c2ccccc2F)[C@H](CO)N1C(=O)C1CC1	inactive
COCc1cn([C@@H]2C[C@@H]3O[C@@H](CO)CC[C@@H]3O[C@@H]2CCc2ccc(-c3ccc(OC)cc3)cc2)nn1	inactive
O=C(Nc1cccc(F)c1)N[C@@H]1CC[C@@H](CCNS(=O)(=O)c2cccc(Cl)c2)O[C@@H]1CO	inactive
CC(C)NC(=O)N1[C@H](C#N)[C@H](c2ccc(-c3ccc(F)cc3)cc2)[C@@H]1CO	inactive
CCCNC(=O)N1[C@H](C#N)[C@H](c2ccc(-c3cccc(OC)c3)cc2)[C@@H]1CO	inactive
CC(C)NC(=O)N1[C@H](C#N)[C@H](c2ccc(C#CC3CCCC3)cc2)[C@@H]1CO	inactive
COc1ccc(-c2ccc([C@H]3[C@H](C#N)N(C(=O)c4cccc(F)c4)[C@H]3CO)cc2)cc1	inactive
CC(C)NC(=O)N1[C@H](C#N)[C@H](c2ccccc2-c2ccc(F)cc2)[C@@H]1CO	inactive

Structure (SMILES)	outcome
COc1ccc(-c2ccccc2[C@H]2[C@@H](C#N)N(C(=O)NC(C)C)[C@H]2CO)cc1	inactive
C[C@H]1CN([C@@H](C)CO)C(=O)c2c(c3ccccc3n2C)-c2ccccc2CO[C@@H]1CN(C)S(=O)(=O)c1ccc(C(F)(F)F)cc1	inactive
C[C@H]1CN([C@@H](C)CO)C(=O)c2cc(NC(=O)Cc3cn(C)c4ccccc34)ccc2O[C@H]1CN(C)S(=O)(=O)c1ccccc1	inactive
CO[C@H]1CN(C)C(=O)c2cc(NC(=O)c3ccc(F)cc3)ccc2OC[C@H](C)N(C(=O)c2ccc(F)cc2)C[C@H]1C	inactive
O=C(c1ccccn1)N1CC(=O)N2[C@H](CO)[C@@H](c3ccc(C#CCc4ccccc4)cc3)[C@@H]2C1	inactive
CCCNC(=O)c1cc2c(c(-c3cccc(-c4cc5ccccc5o4)c3)n1)[C@@H](CCO)N(C(=O)NC(C)C)C2	inactive
C/C=C/c1ccc([C@H]2[C@H](CO)N(S(=O)(=O)Cc3ccccc3)C23CN(C(=O)C2CCCC2)C3)cc1	inactive
O=C(C1CCC1)N1C[C@@H]2N[C@H](C1)C2c1ccc(-c2ccccc2F)cc1 (stereo partly drawn)	inactive
N#Cc1ccc(-c2ccc(C3[C@@H]4CN(C(=O)C5CCC5)C[C@H]3N4)cc2)cc1 (stereo partly drawn)	inactive
CCCNC(=O)N1CCC2(CC1)CN(Cc1cccc(F)c1)[C@@H](CO)c1[nH]c3cc(OC)ccc3c12	inactive
C[C@@H]1CN([C@@H](C)CO)C(=O)c2cccc(NC(=O)C3CC3)c2O[C@H]1CN(C)Cc1ccc(-c2ccccc2)cc1	inactive
C[C@H](CO)N1C[C@H](C)[C@H](CN(C)S(=O)(=O)c2ccccc2)Oc2ccc(NC(=O)Cc3cn(C)c4ccccc34)cc2C1=O	inactive
C[C@H]1CN([C@@H](C)CO)S(=O)(=O)c2ccc(C#Cc3ccccc3F)cc2O[C@@H]1CN(C)C(=O)c1ccc2c(c1)OCO2	inactive
CO[C@H]1CN(C)C(=O)c2cc(NC(C)=O)ccc2OC[C@H](C)N(Cc2ccncc2)C[C@H]1C	inactive
C[C@@H]1CN([C@@H](C)CO)C(=O)Cc2cc(NC(=O)NC3CCCCC3)ccc2O[C@H]1CN(C)C(=O)Nc1cccc2ccccc12	inactive
COc1ccc(C#Cc2ccc3c(c2)[C@H]2[C@H](CCN2Cc2ccncc2)[C@H](CO)N3)cc1	inactive
COc1ccccc1-c1ccc2c(c1)[C@H]1[C@H](CCN1C(=O)C1CCCC1)[C@@H](CO)N2	inactive
COc1ccc(C#Cc2ccc3c(c2)[C@H]2[C@H](CCN2Cc2nccs2)[C@H](CO)N3)cc1	inactive
COc1ccccc1-c1ccc2c(c1)[C@@H]1[C@@H](CCN1C(=O)C1CCCCC1)[C@@H](CO)N2	inactive
COc1ccc(C#Cc2ccc3c(c2)[C@H]2[C@H](CCN2Cc2ccncc2)[C@@H](CO)N3)cc1	inactive
CCCC#Cc1ccc2c(c1)[C@H]1[C@H](CCN1Cc1ccccc1F)[C@@H](CO)N2	inactive
OC[C@H]1CC[C@@H]2O[C@H](CCc3ccc(C#CCc4ccccc4)cc3)[C@H](n3cc(-c4ccccc4)nn3)C[C@@H]2O1	inactive
